According to the supplement of paper PMC6555819:

Test system: VDR:RXRa (NR concentration 270 nM, RXRa partner concentration 90 nM)
Assay: PBM binding z-score (relative to random genomic background probes); higher = stronger binding; sequences stand for … in GC…GCGATTGACAGCGTAGAATGAAGG
Procedure: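 Protein-binding microarray (Agilent 4x180K custom design, double-stranded 60-nt probes: 5' GC cap, 34-nt variable region, 24-nt constant primer region; full probe sequence given). Purified or IVT nuclear receptor:RXRα heterodimers (3:1 NR:RXRα, mostly 270:90 nM) or homodimers were incubated for 1 h in PBS with 2% milk and no ligand, then detected with Alexa488 antibodies. Fluorescence from o1-orientation probes (~5 replicates averaged) was converted to z-scores against 500 random hg19 background probes. Variable regions are seed direct-repeat (DR0–DR5) sites, all their single-nucleotide variants and half-site ablations.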

Row | Sequence | PBM binding z-score
1 | ATCGAAAGGTCGTGAGGTGAATATACAGAAAGGC | 3.88
2 | TTACCAAGGTTAGCTGAGGTCGTTGATCCAACTC | 5.09
3 | AGTCAAAGTTCCTCTAGGTAACGTAAGATATGCT | 0.145
4 | AGTCAAAGTTCATCGAGGTAACGTAAGATATGCT | 6.17
5 | ACTTACCGGTCAACGAGGTTATAGCACGCGTATA | 6.19
6 | TCATATCGGTAATACAGGTGAAAGTCGGCATCTA | 0.66
7 | CAAACTTGGTCACGAAAGGTCAAAGTCGAATGAC | 5.37
8 | ACTATTATTTGACTTAGGGCAACCGATACGACGC | 0.993
9 | ACTATCAGTTGACTTAGGGCAACCGATACGACGC | 0.408
10 | ACTTACGAGTCAACGAGGTTATAGCACGCGTATA | 4.89
11 | CGCACTAGGTCAGAACAGGACAGTGAAGGATGAT | 0.776
12 | ACAGACAGGCGATGAAGGTAACTCAGGCTATCAT | -0.262
13 | CGAACTAGGTCAGAACAGGACAGCGAAGGATGAT | 0.817
14 | TTACCAAGGTGAAGGTCGTCGATCCCTCTGTAGA | 1.09
15 | TCAGGCAGGTGAAGGTAACTCAGGTACGCAGTCG | 0.269
16 | CAACCTAGGTCAAGAGGTCAAAGTCCGCTTCCCG | 6.21
17 | ATCGAAAGGTGGAGGTGAGTATAGAGAAAGGGAA | 0.346
18 | AGAATGAGGTTACCAAAGAGCAGGGAAACGCTTG | 1.05
19 | TACCCTAGGTCATGCGGGCCAGTATAGTGTCGGC | 3.23
20 | CCCGACAGGTGAGAAGGTAACTCAGCCTCGATTA | -0.17

Row | Sequence | PBM binding z-score
21 | CAAACTAGGCCAAGAGGTCAAAGTCCGCTTCCCG | 4.94
22 | TCTGCTAGGTCAACGATGGTCACCTAATCTGCTA | 2.19
23 | ACTATTAGTTGAGACGAGGGCAACTGATAGGTTG | 0.583
24 | CCTTACGGGTCAAGGTTACAGCACGGGTGGTACG | 3.34
25 | CGTCAAAATTCAAGGTAACGTAACAGAAAGCAGC | 0.111
26 | CCAGACAGGTGAAAGGTAACTCATTCTGGTACGC | 0.817
27 | GGAACGAGGGCATTCGAGATGATAGCATGGCGAT | 1.45
28 | AGAATGAGGTTATTCGTAGATCAGGGAAGAAAGT | 1.78
29 | CCGACTGGGGCATAAGGTTACCAGAAGCCAGCCC | 0.214
30 | ATATGTAGGTGAGCTGGGGTCATTCAGACTAGGC | 5.66
31 | TAGCCTAGGTCAGATCGGGCCAGTATTCGCTATA | 0.465
32 | ACTATTAGTTGCGACGAGGGCAACCGATAGGTTG | 0.0281
33 | TTACCACGGTGAAGGTCGTTGATCCCTCTGTAGA | 0.957
34 | CTCGAATGGTCGTGCTCAGGTGAGTATACCAAAC | -0.155
35 | TATATTAGTTGATTAGGGCAACCGAAACAGCGGA | 0.452
36 | TCTCGCAGGACACGAAGGTCAGAGCTTTCCAGAG | 1.57
37 | TCTTGTAGATCAGTAGAGGTTAAGAAAGTGCGCT | 1.51
38 | CCTGCTAGGTCAATGGTCATCTAAAGCAGCTCGC | 1.31
39 | GGAACGAGGGCATTCGAGTAGATAGCATGGCGAT | 0.958
40 | CTCGAAAGGTCGGTTGAGCTGAGTATACGGATAA | 0.528
